Counter-ions that a name gives are not always drawn.
System: Danio rerio larvae (5 dpf)
Experiment: startle response to 20-s acoustic pulses, difference vs DMSO (percentage points (treated minus DMSO)); higher = more of the behaviour than the DMSO vehicle control
Settings: 10 µM; exposure time: 3 h pre-incubation + 3 h imaging
Protocol: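 5-dpf wild-type zebrafish larvae were imaged in 96-well plates. They were treated with 190 Tocris FDA-approved drugs at 10 µM (1 µl/ml DMSO) for 3 h before and 3 h during imaging at 28.5 °C, 48 larvae per drug. Automated image analysis gave % time moving and optomotor responses. Values are drug group mean minus DMSO vehicle mean (n=844), in percentage points, for 10 behaviours.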

| SMILES | startle response to 20-s acoustic pulses |
| --- | --- |
| CC(=O)Nc1ccc(O)cc1 [Acetaminophen] | -1.63 |
| Cc1nc(-c2ccc(OCC(C)C)c(C#N)c2)sc1C(=O)O [Febuxostat] | 2.71 |
| NC(=O)c1ncn([C@@H]2O[C@H](CO)[C@@H](O)[C@H]2O)n1 [Ribavirin] | 1.75 |
| CC(C)N(CCCCOCC(=O)NS(C)(=O)=O)c1cnc(-c2ccccc2)c(-c2ccccc2)n1 [Selexipag] | -1.31 |
| O=C(O)c1cc(/N=N/c2ccc(S(=O)(=O)Nc3ccccn3)cc2)ccc1O [Sulfasalazine] | -1.02 |
| C[C@H]1O[C@H](O[C@H]2[C@H](O)[C@@H](O)[C@@H](O[C@H]3[C@H](O)[C@@H](O)C(O)O[C@@H]3CO)O[C@@H]2CO)[C@H](O)[C@@H](O)[C@@H]1N[C@H]1C=C(CO)[C@@H](O)[C@H](O)[C@H]1O (stereo not given in full) [Acarbose] | -6.81 |
| NS(=O)(=O)c1cc(C(=O)O)c(NCc2ccco2)cc1Cl [Furosemide] | -4.02 |
| CN[C@H]1CC[C@@H](c2ccc(Cl)c(Cl)c2)c2ccccc21 [Sertraline hydrochloride] | 1.74 |
| CNCc1ccc(-c2[nH]c3cc(F)cc4c3c2CCNC4=O)cc1 [Rucaparib camsylate] | -4.08 |
| CC(=O)O[C@]1(C(C)=O)CC[C@H]2[C@@H]3C=C(C)C4=CC(=O)CC[C@]4(C)[C@H]3CC[C@@]21C [Megestrol Acetate] | -15.1 |
| CC[C@H]1OC(=O)[C@H](C)[C@@H](O[C@H]2C[C@@](C)(OC)[C@@H](O)[C@H](C)O2)[C@H](C)[C@@H](O[C@@H]2O[C@H](C)C[C@H](N(C)C)[C@H]2O)[C@](C)(O)C[C@@H](C)CN(C)[C@H](C)[C@@H](O)[C@]1(C)O [Azithromycin] | 2.64 |
| CCC(C)(C)C(=O)O[C@H]1C[C@@H](C)C=C2C=C[C@H](C)[C@H](CC[C@@H]3C[C@@H](O)CC(=O)O3)[C@H]21 [Simvastatin] | 3.9 |
| O=C1CCc2ccc(OCCCCN3CCN(c4cccc(Cl)c4Cl)CC3)cc2N1 [Aripiprazole] | -4.17 |
| CN1CC2c3ccccc3Oc3ccc(Cl)cc3C2C1 (stereo not given) [Asenapine maleate] | -6.44 |
| Cc1ccc(-c2cc(C(F)(F)F)nn2-c2ccc(S(N)(=O)=O)cc2)cc1 [Celecoxib] | -6.81 |
| COc1ccccc1Oc1c(NS(=O)(=O)c2ccc(C(C)(C)C)cc2)nc(-c2ncccn2)nc1OCCO [Bosentan] | 6.71 |
| CCCC1O[C@@H]2C[C@H]3[C@@H]4CCC5=CC(=O)C=C[C@]5(C)[C@H]4[C@@H](O)C[C@]3(C)[C@]2(C(=O)CO)O1 (stereo not given in full) [Budesonide] | -5.65 |
| CN(C)CCc1c[nH]c2ccc(C[C@H]3COC(=O)N3)cc12 [Zolmitriptan] | 2.21 |
| CNC(=O)c1ccccc1Sc1ccc2c(/C=C/c3ccccn3)n[nH]c2c1 [Axitinib] | -7.73 |
| COc1cc2nc(N3CCN(C(=O)c4ccco4)CC3)nc(N)c2cc1OC [Prazosin hydrochloride] | 5.19 |

| SMILES | startle response to 20-s acoustic pulses |
| --- | --- |
| CN/C(=N\CCSCc1nc[nH]c1C)NC#N [Cimetidine] | 7.14 |
| O=C(Nc1c(Cl)cncc1Cl)c1ccc(OC(F)F)c(OCC2CC2)c1 [Roflumilast] | 1.99 |
| COc1cc2nc(N3CCN(C(=O)C4COc5ccccc5O4)CC3)nc(N)c2cc1OC (stereo not given) [Doxazosin mesylate] | 7.2 |
| O=c1n(CCCN2CCN(c3cccc(Cl)c3)CC2)nc2ccccn12 [Trazodone hydrochloride] | 2.64 |
| Cc1ccc(N(CC2=NCCN2)c2cccc(O)c2)cc1 [Phentolamine Mesylate] | -1.56 |
| OC(c1cc(C(F)(F)F)nc2c(C(F)(F)F)cccc12)C1CCCCN1 (stereo not given) [Mefloquine hydrochloride] | -13.3 |
| C[C@@H]1C[C@H]2[C@@H]3CCC4=CC(=O)C=C[C@]4(C)[C@@]3(F)[C@@H](O)C[C@]2(C)[C@@]1(O)C(=O)CO [Dexamethasone] | -1.79 |
| Nc1nc(F)nc2c1ncn2[C@@H]1O[C@H](CO)[C@@H](O)[C@@H]1O [Fludarabine] | 3.23 |
| CCCCNc1cc(C(=O)O)cc(S(N)(=O)=O)c1Oc1ccccc1 [Bumetanide] | 3.98 |
| CCC(=O)O[C@]1(C(=O)SCF)[C@H](C)C[C@H]2[C@@H]3C[C@H](F)C4=CC(=O)C=C[C@]4(C)[C@@]3(F)[C@@H](O)C[C@@]21C [Fluticasone propionate] | -3.1 |
| CCCCC1=NC2(CCCC2)C(=O)N1Cc1ccc(-c2ccccc2-c2nnn[nH]2)cc1 [Irbesartan] | 1.39 |
| O=C(c1ccc(OCCN2CCCCC2)cc1)c1c(-c2ccc(O)cc2)sc2cc(O)ccc12 [Raloxifene hydrochloride] | 1.88 |
| CC(C)(C(=O)O)c1ccc(C(O)CCCN2CCC(C(O)(c3ccccc3)c3ccccc3)CC2)cc1 (stereo not given) [Fexofenadine hydrochloride] | 4 |
| CN(C)C(=N)NC(=N)N [Metformin hydrochloride] | -1.12 |
| CN(CCOc1ccc(CC2SC(=O)NC2=O)cc1)c1ccccn1 (stereo not given) [Rosiglitazone] | -1.12 |
| COC(c1ccccc1)(c1ccccc1)[C@H](Oc1nc(C)cc(C)n1)C(=O)O [Ambrisentan] | 5.96 |
| CN1CCC[C@@H]1CCO[C@](C)(c1ccccc1)c1ccc(Cl)cc1 [Clemastine fumarate] | -7.67 |
| C#CCN[C@@H]1CCc2ccccc21 [Rasagiline mesylate] | 2.17 |
| NC(=O)N1c2ccccc2C=Cc2ccccc21 [Carbamazepine] | 2.54 |
| C=CC(=O)N1CCC[C@@H](n2nc(-c3ccc(Oc4ccccc4)cc3)c3c(N)ncnc32)C1 [Ibrutinib] | 3.06 |

Source: the supplement of paper PMC9023506
